Source: PubChem BioAssay AID588676 (Johns Hopkins Ion Channel Center, 2011)
The campaign covered roughly 310,000 compounds. About 3,900 (1.3%) were called active.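 How the source made its calls: active means calcium-response B-score plate-corrected more than 3 library SD below zero, starting fluorescence within 5 deviations, no agonist response on first addition; inactive means the rest.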 The list comes from a sample in which actives are over-represented; it also holds similar structures and randomly drawn compounds.

biological target: Mas-related G-protein coupled receptor member X1 (Homo sapiens) (UniProt Q96LB2); assay: antagonists of human MrgX1 receptor, primary screen, HEK293 cells, Fluo-4 calcium flux (AID 588676); conditions: Fluo-4, BAM8-22 antagonism, at 10 µM; hits give low values;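 on B-score: peak minus trough fluorescence over baseline after final BAM8-22 challenge near maximal dose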
Sequence (Q96LB2 whole entry, looked up): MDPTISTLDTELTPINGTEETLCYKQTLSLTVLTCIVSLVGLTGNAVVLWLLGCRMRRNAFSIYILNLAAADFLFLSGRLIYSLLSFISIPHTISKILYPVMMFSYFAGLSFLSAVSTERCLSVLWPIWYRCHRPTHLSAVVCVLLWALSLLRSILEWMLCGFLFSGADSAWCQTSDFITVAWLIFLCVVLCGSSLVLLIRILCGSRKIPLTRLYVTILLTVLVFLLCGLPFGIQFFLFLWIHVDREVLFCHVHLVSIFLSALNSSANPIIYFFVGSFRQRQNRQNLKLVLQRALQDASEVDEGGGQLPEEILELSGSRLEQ

Structure (SMILES) | B-score
COC(=O)c1c(NC(=O)COc2ccc(Cl)cc2Cl)sc2c1CC(C)(C)NC2(C)C | inactive
CC(=O)N(C)c1ccc(NC(=O)C(F)(F)F)cc1 | -7.18 (active)
CCOC(=O)c1ccc(NC(=O)c2cccnc2)cc1 | inactive
c1ccc(-c2cc3c(NCC4COc5ccccc5O4)ncnc3s2)cc1 (centres undefined) | inactive
C=CCNC(=O)c1cc(-c2ccccc2O)on1 | -5.5 (active)
CCN(CC(=O)Nc1cc(Cl)ccc1C)C(=O)CSCc1ccc(C)cc1 | inactive
Cc1c(-c2ccccc2)cn2c1-c1ccc(C)n1CC2 | inactive
Cc1ccc(S(=O)(=O)n2nc(OC(=O)C(C)(C)C)cc2N)cc1 | -8.79 (active)
O=C(CSc1nnnn1-c1ccccc1)NCc1ccco1 | inactive
CC1(C)Cc2cccc(OCC(=O)NCc3ccccc3)c2O1 | inactive
COc1ccc([N+](=O)[O-])cc1NC(=O)CCc1ccccc1 | inactive
CCOc1ccc(NC(=O)c2ccc(NC(=O)COC(=O)c3ccc(NC(=O)CC#N)cc3)cc2)cc1 | inactive
O=C(CN1CCN(c2ccccn2)CC1)Nc1ccc(Br)cc1 | inactive
C#CCOCCOCCOCCNc1nc(N2CCN(C(=O)C(Cc3ccc(O)cc3)n3cc(C(N)CC(C)C)nn3)CC2)nc(N2CCN(C(=O)C(Cc3ccc(O)cc3)n3cc(C(N)C(C)CC)nn3)CC2)n1 (centres undefined) | inactive
O=C1CSC(=S)N1c1ccc(Cl)c(Cl)c1 | inactive
Cc1cccc(NC(=O)N(Cc2cc3cc(C)cc(C)c3[nH]c2=O)CC2COCCO2)c1 (centres undefined) | inactive
Cc1nc(N=C(N)N)nc2c(C)cccc12 | inactive
COc1ccc(NC(C(=O)Nc2cccc(C(C)=O)c2)c2ccccc2)cc1 (centres undefined) | inactive
CC(C)CNC(=S)NC(=O)c1ccc(Cl)cc1 | inactive
O=C(CSc1ncccn1)NC(=O)NCc1ccccc1 | -6.78 (active)
Cc1ccc(S(=O)(=O)Nc2nc3ccccc3nc2N2CCc3ccccc3C2)cc1 | inactive
O=C(CSCc1ccc(Cl)cc1)N1CCN(Cc2ccc3c(c2)OCO3)CC1 | inactive
O=C(Nc1ncccc1O)c1ccc(S(=O)(=O)N2CCCC2)cc1 | inactive
O=C(CSc1nc2nccnc2c(=O)n1Cc1cccs1)Nc1ccccc1F | inactive
CNc1nc2c(C)cccn2c(=O)c1C=Nc1ccc(OC)cc1 | inactive

Structure (SMILES) | B-score
CCOC(=O)c1cn(CC(=O)Nc2ccc(C(C)C)cc2)nn1 | inactive
Cc1ccc(C(=O)OC2=CC(=O)CC(C)(C)C2)cc1 | inactive
CCOC(=O)c1c(NC(=O)C(C)Sc2c[nH]c3ccccc23)sc2c1CCC2 (centres undefined) | inactive
O=C(CN1CCN(c2ccccn2)CC1)NCc1cccs1 | inactive
Cc1cccc(N2CCN(C(=O)C3CCN(S(=O)(=O)c4cnc[nH]4)CC3)CC2)c1C | inactive
CC(=O)c1cc(-c2ccccc2)n(CC(=O)NC2CCCCC2)c1C | inactive
O=C(Nc1cc(C(F)(F)F)ccc1Cl)c1cc2nc3c(c(C(F)(F)F)n2n1)CCCC3 | inactive
CCCCCCn1c(CN2CCCC(C)C2)nc2c1c(=O)n(C)c(=O)n2C (centres undefined) | inactive
O=C(CSc1nnc(-c2c[nH]c3ccccc23)n1-c1ccc(F)cc1)NCc1ccco1 | inactive
Oc1c(Cl)cc(Cl)c(Cl)c1Cc1c(O)c(Cl)cc(Cl)c1Cl | -8.06 (active)
Cc1ccc(C)n1NC(=O)c1ccc([N+](=O)[O-])cc1 | inactive
CCc1nnc(NC(=O)c2sc3nc(C)cc(COC)c3c2N)s1 | inactive
COCC(=O)Nc1ccc(Br)cc1 | inactive
COc1ccc(S(=O)(=O)N2CCCC2)c(C)c1C | inactive
CCc1nn(CC(=O)N2CCN(c3cc(C)ccc3C)CC2)c(=O)c2cc3occc3n12 | inactive
O=C1CCC(C(=O)N2CCN(c3ccccc3Cl)CC2)CN1CC1CCCCC1 (centres undefined) | inactive
Cc1no[n+]([O-])c1COc1ccccc1/C=C1\NC(=S)NC1=O | inactive
CCc1[nH]nc(C(=O)N2CCCC(CO)(Cc3ccc(F)cc3F)C2)c1C (centres undefined) | inactive
O=C1CCCN1CCCNC(=S)Nc1ccc(F)c(Cl)c1 | -4.94 (active)
O=C(Cc1ccccc1)Nc1cccc(C(=O)N/N=C/c2ccco2)c1 | -18.1 (active)
Cc1nn(-c2ccccc2)c(=O)c2noc(C)c12 | inactive
O=C(Nc1ccc(C(=O)O)c(O)c1)c1ccccc1 | inactive
O=C(NC(Nc1nc2ccc([N+](=O)[O-])cc2s1)(C(F)(F)F)C(F)(F)F)c1ccccc1 | -6.28 (active)
Cc1cccc(NC(=O)Cc2ccc(Br)cc2)n1 | inactive
CC(=O)N(C1=C(Cl)C(=O)c2ccccc2C1=O)c1ccc(C(=O)O)cc1 | -18.7 (active)

Structure (SMILES) | B-score
CCSc1nsc(NC(=O)Nc2cccc(C(C)=O)c2)n1 | -6.91 (active)
[O-][n+]1onc2c1CCc1[nH]c(-c3ccccc3)nc1-2 | inactive
CN1CCN(Cc2c(C(=O)N3CCc4ccccc4C3)nc3ccc(Cl)cn23)CC1 | inactive
CCOc1ccc(NC(=O)COc2ccc(C(=O)N3CCC(C(N)=O)CC3)cc2OC)cc1 | -8.23 (active)
O=[N+]([O-])c1ccc(F)cc1Oc1nc(-c2cccnc2)nc2ccccc12 | inactive
O=C(NNc1ccccc1Cl)C(O)(c1cccc(C(F)(F)F)c1)c1cccc(C(F)(F)F)c1 | inactive
COC(=O)c1sccc1NS(=O)(=O)c1ccc(F)cc1F | -4.66 (active)
O=C(COC(=O)c1cc(-c2cccs2)nn1-c1ccccc1)Nc1cc([N+](=O)[O-])ccc1Cl | inactive
CN(Cc1ccccc1)C(=O)C(=O)c1cn(CC(=O)N2CCCC2)c2ccccc12 | inactive
FC(F)(F)c1cc(-c2ccco2)nc(NCc2ccc(Cl)cc2)n1 | inactive
Cc1ccc2oc(=O)c3cnn(CC(=O)N(Cc4ccco4)C4CCCCC4)c3c2c1 | inactive
CCN(CC)c1ccc(NC(=O)CN2CCN(c3ccccn3)CC2)cc1 | inactive
CCOc1cc2c(Cl)ncnc2c(OCC)c1OCC | inactive
N#CC1=C(N)C(C#N)(C#N)[C@H](c2ccsc2)[C@H]2COCC=C12 | inactive
CCCCCC1CCC(c2nnc(SCC(C)=O)o2)CC1 (centres undefined) | inactive
O=Cc1ccc(OCc2cn3ccccc3n2)cc1 | inactive
O=C1CCC(C(=O)N2CCC(O)(c3ccccc3)CC2)CN1CCc1ccccc1 (centres undefined) | inactive
CCOc1ccc(S(=O)(=O)Nc2ccc(C(=O)NCCCN3CCCC3=O)cc2)cc1 | -9 (active)
CCCCN(CC)CCNC(=O)c1[nH]c(C)c(C(C)=O)c1C | inactive
O=C1CCCN1C(=O)COc1ccc([N+](=O)[O-])cc1 | inactive
S=C(NCCc1ccccc1)NCC1CCCO1 (centres undefined) | inactive
Fc1ccccc1OCCCCn1cncn1 | inactive
O=[N+]([O-])c1cc(Cl)cc(/C=N/NC(=S)Nc2cc(S(=O)(=O)N3CCOCC3)ccc2Cl)c1O | -7.04 (active)
O=C(CN1CCSCC1)N/N=C/c1ccc(Cl)cc1 | inactive
CC1CCC(N2CC(=O)N(Cc3ccc4c(c3)OCO4)C(c3ccc(F)cc3)C2=O)CC1 (centres undefined) | inactive

Structure (SMILES) | B-score
O=C(COC(=O)/C=C/c1ccc(OC(F)F)cc1)NC1CCCCC1 | inactive
CCOC(=O)C1CN(S(=O)(=O)c2ccc(OC)cc2)c2cc(Cl)ccc2O1 (centres undefined) | inactive
Cc1ccc2cc3cc(C(=O)N4CCCCCC4)oc3nc2c1 | inactive
COc1cc(C(=O)N(Cc2ccc(N(C)C)cc2)C2CCS(=O)(=O)C2)cc(OC)c1OC (centres undefined) | -4.58 (active)
CCC1CCCCN1CCNC(=O)c1[nH]c(C)c(C(C)=O)c1C (centres undefined) | -5.1 (active)
CCCCN(C)CCC(=O)Nc1ccc(Cl)cc1 | inactive
C#CCOCCOCCOCCNc1nc(N2CCN(C(=O)CCCCCCCCCCNC(=O)[C@H]([C@@H](C)CC)n3cc(CCCCN=C(N)N)nn3)CC2)nc(N2CCN(C(=O)CCCCCCCCCCNC(=O)[C@H](CO)n3cc(CCCSC)nn3)CC2)n1 | inactive
CCCc1cc(=O)oc2c(C)c(OCC(=O)N3CCC(C(=O)O)CC3)ccc12 | inactive
Cc1cc(-c2ccc(S(=O)(=O)N3CCN(c4cccc(C(F)(F)F)c4)CC3)s2)on1 | inactive
CCSc1sc(CC)cc1C=O | inactive
CCc1ccccc1NC(=O)c1ccc2c(c1)CCN2S(C)(=O)=O | inactive
CC(=O)Nc1ccc(NC(=O)COc2ccc(S(=O)(=O)NC(C)c3ccccc3)cc2)cc1 (centres undefined) | inactive
CCS(=O)(=O)c1ccc2oc(SCC(=O)N3c4ccccc4CC3C)nc2c1 (centres undefined) | inactive
COc1ccc(CN2CCN(C(=O)CCC(=O)Nc3nnc(C(C)C)s3)CC2)cc1F | inactive
Cc1nn(C)c(C)c1Sc1ccccc1N | inactive
O=C(c1ccc(Cl)cc1)N1N=C(c2ccccn2)CC1(O)C(F)(F)F (centres undefined) | inactive
CC1(C)Cc2cccc(OCC(N)=O)c2O1 | inactive
CCN(CC)c1ccc(C(=O)NNC(=O)CCc2nc3ccccc3c(=O)[nH]2)cc1 | inactive
Cc1ccc2oc(=O)c3cnn(CC(=O)N4CCCCCC4)c3c2c1 | inactive
Cc1cccc(-n2c(Cc3cc(=O)[nH]c(=O)[nH]3)nnc2SC(C)C)c1 | -6.63 (active)
CCc1ccc2nc3sc(C(=O)Nc4nnc(CC)s4)c(N)c3cc2c1 | -7.06 (active)
CCOc1ccc(C(=O)NC2CCN(S(=O)(=O)CC)CC2)cc1 | -5.83 (active)
COCCNC(=O)c1ccccc1NS(=O)(=O)c1ccc(C)c([N+](=O)[O-])c1 | -4.52 (active)
CCCCCCCCC(=O)NCCOc1ccccc1 | inactive
